AmpC det inh: AmpC beta-lactamase inhibition, detergent assay; P00811; purified AmpC, nitrocefin hydrolysis with detergent; Potency, µM (doses to about 28.7 µM), without a hit: at the highest dose activity change, negative = inhibition; 71,000 compounds, 0.09% hits; AID 584; active = well fitted curve in the direction sought with a large enough effect; inconclusive = small, poorly fitted or top-dose-only effect; also: % is scaled to controls: 0 for no effect and ±100 for the full control effect
Target sequence (P00811 whole entry, looked up): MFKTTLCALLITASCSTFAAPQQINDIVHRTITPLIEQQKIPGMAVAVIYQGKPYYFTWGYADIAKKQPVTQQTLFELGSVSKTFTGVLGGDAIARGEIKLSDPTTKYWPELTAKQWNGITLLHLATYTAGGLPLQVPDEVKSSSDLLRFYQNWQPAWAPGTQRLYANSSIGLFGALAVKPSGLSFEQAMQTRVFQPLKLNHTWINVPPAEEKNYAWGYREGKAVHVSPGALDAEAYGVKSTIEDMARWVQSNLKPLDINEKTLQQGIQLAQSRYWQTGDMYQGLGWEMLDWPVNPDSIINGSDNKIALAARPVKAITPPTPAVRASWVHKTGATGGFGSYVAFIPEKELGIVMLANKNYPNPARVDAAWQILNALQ
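E. coli AmpC (5.3 nM) in 20 mM phosphate pH 7.0 with 0.01% Triton X-100, preincubated 15 min RT with compound; nitrocefin (2 uL of 800 uM stock) hydrolysis followed by 480 nm absorbance every 20 s over 4 min.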
Anthrax LT inh: inhibitors of anthrax lethal toxin internalization; AID 912; Potency, µM (doses to about 40 µM), for the others: top-dose activity change, negative = inhibition, usual class: inhibitors; Cells, anthrax lethal toxin internalization, FRET ratio (460/530); 70,000 compounds, 0.67% hits; also: % is scaled to controls: 0 for no effect and ±100 for the full control effect; nearly all actives have a fitted effect of over 50% in size
Prx2 Sm inh: blocks S. mansoni peroxiredoxin 2 enzymatic activity. S. mansoni Prx2 activity coupled to TGR/GSH (TGR is thioredoxin glutathione reductase), NADPH fluorescence loss, qHTS. Potency, µM. 65,000 compounds, 0.07% hits. AID 448
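Prx2 activity was followed as the loss of NADPH fluorescence (ex 365/em 450 nm), read every 30 sec for 8 min after H2O2 start. The enzyme mix (50 nM Prx2, 25 nM TGR, GSH, NADPH; pH 7.4 phosphate buffer) was incubated with compound for 15 min at room temperature first.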
AmpC inh no det: AmpC beta-lactamase inhibition, detergent-free assay. AmpC nitrocefin hydrolysis, absorbance 480 nm, no detergent. P00811. Potency, µM (titrated, usually from 28.7 µM), inactives show at the highest dose activity change, negative = inhibition. 71,000 compounds, 1.8% hits; also: % of control where 0% means no effect
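AmpC in 20 mM phosphate buffer pH 7.0 was preincubated 15 min at room temperature with compounds. Nitrocefin (800 uM stock) was then added and hydrolysis followed at 480 nm every 20 s for 4 min.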
* hit, by the source's call; ! = not confirmed by another sample; [ ] = dose if it differs, or a comment. Compounds with a hit are over-represented: about 2.6% of the library has one in this group of screens. Unless noted, calls follow the shape of the full dose curve. Potency is read from the fitted curve at half-maximal effect.

How did Cn1cccc1Cc1nnc(SCC(N)=O)n1-c1ccc(F)cc1 do in these assays?
AmpC det inh: 10%; Anthrax LT inh: 8%; Prx2 Sm inh: >57; AmpC inh no det: 4µM*[single pt active]

What do the screens show for `Cc1cc(NC(=O)CSc2nc(-c3ccc(F)cc3)cs2)no1`?
AmpC det inh: -3%; Anthrax LT inh: -2%; Prx2 Sm inh: >57; AmpC inh no det: -13%

How did O=c1c(-c2cccs2)nc2cnc(N3CCNCC3)nc2n1C1CC1 do in these assays?
AmpC det inh: 0%; Anthrax LT inh: inconclusive; Prx2 Sm inh: >57; AmpC inh no det: 39%

Results for CCc1cc(=O)oc2cc(C)cc(O)c12 ?
AmpC det inh: 9%; Anthrax LT inh: -3%; Prx2 Sm inh: >57; AmpC inh no det: 4µM*[single pt active]

What do the screens show for `O=C(O)c1cc2ccccc2c(Cc2c(O)c(C(=O)O)cc3ccccc23)c1O`?
AmpC det inh: -3%[5.75 µM]; Anthrax LT inh: -4%[8 µM]; Prx2 Sm inh: >57; AmpC inh no det: -10%[5.75 µM]

Results for Cc1c(Cl)cccc1NC(=O)CN1C(=O)CSc2ncccc21 ?
AmpC det inh: 11%; Anthrax LT inh: inconclusive; Prx2 Sm inh: >57; AmpC inh no det: 3.2µM*[single pt active]

What do the screens show for `CCOC(=O)C1C2C=CC3(CN(c4ccc(Cl)c(F)c4)C(=O)C13)O2` (stereo not given)?
AmpC det inh: 10%; Anthrax LT inh: 14%; Prx2 Sm inh: >57; AmpC inh no det: 2µM*[single pt active]

What do the screens show for `COC(=O)[C@@H]1[C@@H](O)[C@]2(O)c3ccccc3O[C@]2(c2ccccc2)[C@H]1c1ccccc1`?
Anthrax LT inh: 4%[8 µM]

What do the screens show for `Nc1nc2n(n1)C(c1c(F)cccc1Cl)CC(c1ccc(F)cc1)N2` (stereo not given)?
AmpC det inh: 15%; Anthrax LT inh: -2%; Prx2 Sm inh: >57; AmpC inh no det: 4µM*[single pt active]

How did CCOC(=O)N1CCN(C(=O)CSc2nnc(Cn3c(=O)sc4ccccc43)n2C)CC1 do in these assays?
AmpC det inh: 12%; Anthrax LT inh: -2%; Prx2 Sm inh: >57; AmpC inh no det: 4µM*[single pt active]

How did O=C(Nc1cccc(S(=O)(=O)C(F)F)c1)c1ccc(Cl)c(S(=O)(=O)N2CCOCC2)c1 do in these assays?
AmpC det inh: 2%; Anthrax LT inh: 10µM*; Prx2 Sm inh: >57; AmpC inh no det: -7%

How did COCCCNC(=O)CC1Oc2ccccc2NC1=O (stereo not given) do in these assays?
AmpC det inh: 8%; Anthrax LT inh: inconclusive; Prx2 Sm inh: >57; AmpC inh no det: -9%

What do the screens show for `Cc1ccc(C2CC(c3cccc(Cl)c3)n3nc(N)nc3N2)cc1` (stereo not given)?
AmpC det inh: 9%; Anthrax LT inh: -10%; Prx2 Sm inh: >57; AmpC inh no det: 71%

What do the screens show for `CC(C)[C@@]1(NC(=O)[C@@H]2C=C3c4cccc5[nH]cc(c45)C[C@@H]3N(C)C2)O[C@]2(O)[C@H]3CCCN3C(=O)[C@H](Cc3ccccc3)N2C1=O`?
AmpC det inh: -1%; Anthrax LT inh: -12%; Prx2 Sm inh: >57; AmpC inh no det: 75%

What do the screens show for `CC(C)(C)NC(=O)c1cccc(NC(=O)c2ccc(NC(=O)c3ccco3)cc2)c1`?
AmpC det inh: -2%; Anthrax LT inh: inconclusive; Prx2 Sm inh: >57; AmpC inh no det: 4%

What do the screens show for `O=C(/C=C\c1ccc(O)c(O)c1)OCCc1ccccc1`?
AmpC det inh: -1%; Anthrax LT inh: inconclusive; Prx2 Sm inh: >57; AmpC inh no det: -22%

What do the screens show for `CCOc1ccc2nc(NC(=O)Nc3cccs3)sc2c1`?
AmpC det inh: 10%; Anthrax LT inh: inconclusive; Prx2 Sm inh: >57; AmpC inh no det: 3.2µM*[single pt active]

Results for O=[N+]([O-])/C=C/c1ccccc1 ?
AmpC det inh: 16%; Anthrax LT inh: 4µM*; AmpC inh no det: -12%

Results for CC(C)CC(=O)N1CCN(Cc2cccc(F)c2)CC1 ?
AmpC det inh: 14%; Anthrax LT inh: -2%; AmpC inh no det: 46%

How did CCCCN(C(=O)c1ccc(Cl)cc1)C1CC2CCC(C1)N2C (stereo not given) do in these assays?
AmpC det inh: 12%; Anthrax LT inh: inconclusive; Prx2 Sm inh: >57; AmpC inh no det: 4µM*[single pt active]

How did COc1ccc(C(C)(C)C)cc1NC(=O)Nc1ccc2c(c1)OCO2 do in these assays?
AmpC det inh: 0%; Anthrax LT inh: 10µM*; Prx2 Sm inh: >57; AmpC inh no det: -4%

What do the screens show for `O=C(c1ccc(CS(=O)(=O)c2ccccc2)o1)N1CCOCC1`?
AmpC det inh: 10%; Anthrax LT inh: -14%; Prx2 Sm inh: >57; AmpC inh no det: 2.5µM*[single pt active]

How did COc1ccc(-n2c(=O)c(C)nc3cnc(N(C)C)nc32)cc1 do in these assays?
AmpC det inh: 0%; Anthrax LT inh: 10µM*; Prx2 Sm inh: >57; AmpC inh no det: 20%

Results for Fc1ccc(C2CC(c3ccccc3)n3ncnc3N2)cc1 (stereo not given) ?
AmpC det inh: -5%; Anthrax LT inh: -30%; Prx2 Sm inh: >57; AmpC inh no det: 20%

Results for CCOc1ccc(-c2n[nH]c(C)c2Oc2ccccc2OC)c(O)c1 ?
AmpC det inh: -4%; Anthrax LT inh: -31%; Prx2 Sm inh: >57; AmpC inh no det: -7%

Results for CC(C)C[C@@H](CC(=O)N[C@@H](CCCN)CC(=O)N[C@@H]1CCNC[C@H]1C(=O)N[C@H](CC(=O)N[C@@H](CCC(=O)O)CC(=O)O)CC(C)C)NC(=O)[C@@H]1CNCC[C@H]1N ?
AmpC det inh: -4%; Anthrax LT inh: 4%; Prx2 Sm inh: >57; AmpC inh no det: 32%

What do the screens show for `COS(C)(=O)=O`?
AmpC det inh: 8%; Anthrax LT inh: 4%; AmpC inh no det: 0%

What do the screens show for `O=C(NCc1ccco1)c1ccc(CS(=O)(=O)c2cccc(C(F)(F)F)c2)o1`?
AmpC det inh: -1%; Anthrax LT inh: 11%; Prx2 Sm inh: >57; AmpC inh no det: 26%

Results for Nc1nc(SCC(=O)c2ccc(Oc3ccccc3)cc2)n[nH]1 ?
AmpC det inh: 21%; Anthrax LT inh: inconclusive; Prx2 Sm inh: >57; AmpC inh no det: 10µM*

How did CN1CCN(c2ncnc3ccc(-c4ccccc4C(F)(F)F)cc23)CC1 do in these assays?
AmpC det inh: 10%; Anthrax LT inh: 13µM*; Prx2 Sm inh: >57; AmpC inh no det: 126%

What do the screens show for `Oc1ccc(-c2nc(-c3ccc(O)c(O)c3)cs2)cc1`?
AmpC det inh: 1%; Anthrax LT inh: 13µM*; AmpC inh no det: -24%

How did CO/N=C(\C(=O)N[C@@H]1C(=O)N2C(C(=O)O)=C(COC(N)=O)CS[C@@H]12)c1ccco1 do in these assays?
AmpC det inh: 0.079µM*; Anthrax LT inh: inconclusive; Prx2 Sm inh: >57; AmpC inh no det: 0.04µM*

What do the screens show for `COc1ncc2nc(-c3cccs3)c(=O)n(Cc3cccs3)c2n1`?
AmpC det inh: 0%; Anthrax LT inh: inconclusive; Prx2 Sm inh: >11; AmpC inh no det: 6%

What do the screens show for `CCOC(=O)c1nnn(CC(=O)Nc2cc(Cl)ccc2C)c1C(=O)OCC`?
AmpC det inh: -3%; Anthrax LT inh: 7.9µM*; Prx2 Sm inh: >57; AmpC inh no det: 16%
